Format in all cases: functional
Experiment [1] relates to Plasmodium falciparum. The experiment can be described thus: GSK_TCMDC: Inhibition of Plasmodium falciparum 3D7 in whole red blood cells, using parasite LDH activity as an index of growth. Test compounds present at 2uM.
Experiment [2] has as its system Plasmodium falciparum. The experiment can be described thus: GSK_TCMDC: Inhibition of Plasmodium falciparum Dd2 in whole red blood cells, using parasite LDH activity as an index of growth. Test compounds present at 2uM.
Another experiment relates to HepG2. The experiment can be described thus: GSK_TCMDC: Percent inhibition of human HepG2 cell line. Test compounds present at 10uM.

Structures are written as SMILES.

A word on the Inhibition: it is the drop in the measured response relative to a control, in per cent.

As for `COc1ccc(CON2C(=N)N=C(N)NC2(C)C)cc1OC.Cl`, the Inhibition is 96% in the experiment on Plasmodium falciparum [1], 97% in the experiment on Plasmodium falciparum [2] and 68% in the experiment with HepG2.
In the same order, the values of `O=C(NC1CC1)c1ccc(N2CCCC(COc3ccccc3F)C2)nc1` (stereo not given) are 87%, 92% and 8%.
In the same order, the values of `O=C(/C=C/c1ccc(Cl)c(Cl)c1)N1CCC(CCN2CCC(c3c[nH]c4cc5c(cc34)OCO5)CC2)CC1` are 99%, 65% and 46%.
For the compound `CN(CCN1CCC(c2c[nH]c3ccccc23)CC1)C(=O)OCCCCCNC(=O)/C=C/c1ccc(Cl)c(Cl)c1`, the values for the Inhibition in the experiment on Plasmodium falciparum [1], with Plasmodium falciparum [2] and in the experiment with HepG2 were 95%, 44% and 39%, respectively.
Taken in the same sequence, the figures for `Cl.O=C(/C=C/c1cccc(Cl)c1)Nc1ccc2nc(CN3CCCC3)ccc2c1` were 99%, 42% and 47%.
Taken in the same sequence, the figures for `CS(=O)(=O)N(c1ccccc1)c1cc(C(=O)N[C@@H](Cc2ccccc2)[C@H](O)CNC2CCCCC2)cc(N2CCCC2=O)c1` were 100%, 97% and 8%.
Take `COc1ccc(S(=O)(=O)NC2CCN(c3ccc(C(F)(F)F)cc3NC(=O)OCC(C)C)CC2)cc1`: the values for the Inhibition in the experiment on Plasmodium falciparum [1], in the experiment with Plasmodium falciparum [2] and in the experiment on HepG2 were 85%, 13% and 19%, respectively.
In the same order, the values of `CCOc1ccccc1C=CC(=O)Nc1ccc2nc(N3CCN(C)CC3)cc(C)c2c1` are 100%, 91% and 16%.
Taken in the same sequence, the figures for `O=C(O)C(F)(F)F.c1cc(CN2CCCCC2)cc(-c2ccc(-c3nc4ccccc4[nH]3)cc2)c1` were 100%, 88% and 9%.
Taken in the same sequence, the figures for `CCCCCCN1CCC(NCc2ccc(CN(C)C)cc2)CC1.O=C(O)C(F)(F)F` were 92%, 26% and 18%.
Regarding `Cc1cccc2nc(-c3cccc(-c4ccc(NC(=O)c5cnccc5C(F)(F)F)cc4)c3)[nH]c12`, the Inhibition worked out at 100% in the experiment with Plasmodium falciparum [1], 37% with Plasmodium falciparum [2] and 60% in the experiment on HepG2.
In the same order, the values of `CCCCCc1cnc2nc(N)nc(N)c2c1C.Cl` are 96%, 23% and 64%.
In the same order, the values of `Cn1cnc(CCNC(=O)c2cccc(-c3csc(-c4nc5ccccc5[nH]4)c3)c2)c1` are 100%, 26% and 33%.
Taken in the same sequence, the figures for `Oc1cc(Nc2ccnc3cc(-c4cccc(CN5CCOCC5)c4)ccc23)c(F)cc1Cl` were 100%, 89% and 12%.
On to `O=C(NC1CCCCC1)c1ccc(O)c(-c2cccc(C(F)(F)F)c2)c1`, for which the Inhibition in the experiment with Plasmodium falciparum [1] was determined as 97%; in the experiment with Plasmodium falciparum [2], 87%; in the experiment on HepG2 it was 8%.
Taken in the same sequence, the figures for `Br.C=CCc1cc(Br)ccc1OCCCON1C(N)=NC(N)=NC1(C)C` were 95%, 97% and 61%.
Consider `CC1(C)N=C(N)N=C(N)N1c1ccccc1.Cl`, for which the Inhibition with Plasmodium falciparum [1] stood at 98%; in the experiment on Plasmodium falciparum [2] it was 1%; in the experiment with HepG2, 16%.
Taken in the same sequence, the figures for `O=C(Nc1ccc(-c2ccc(CN3CCNCC3)cc2)cc1)c1cccc(Cl)c1.O=C(O)C(F)(F)F` were 91%, 16% and 58%.
Taken in the same sequence, the figures for `O=S(=O)(Nc1cccc(CCN2CCCCC2CCN2CCCC2)c1)c1ccc(-c2ccccc2)cc1` (stereo not given) were 99%, 5% and 31%.
In the same order, the values of `O=C(Nc1ccc(Cn2ncc(N3CCCNCC3)c(Cl)c2=O)cc1)Nc1ccc(-c2ccccc2)cc1.O=C(O)C(F)(F)F` are 93%, 51% and 10%.
Regarding `Cl.N#Cc1ccc2c(c1)CN(CCC1CCC(NC(=O)c3cc4cnccc4[nH]3)CC1)CC2` (stereo not given), the values for the Inhibition with Plasmodium falciparum [1], in the experiment on Plasmodium falciparum [2] and with HepG2 were 97%, 28% and 13%, respectively.
In the same order, the values of `O=C(NCCCCCN1CCC(c2c[nH]c3ccccc23)CC1)Nc1ccc(Br)cc1` are 91%, 0% and 24%.
Taken in the same sequence, the figures for `COc1ccc(-c2ccc(NC(=O)c3cccc(Cl)c3)cc2)cc1CN(C)CCO.O=C(O)C(F)(F)F` were 89%, 52% and 39%.
In the same order, the values of `CC1(C)N=C(N)N=C(N)N1c1ccc(I)cc1.Cl` are 92%, 1% and 16%.
For `CCCN(CCC)C(=O)c1cc(C(=O)N[C@@H](Cc2ccccc2)[C@H](O)CNCc2cccc(C(F)(F)F)c2)cc(N2CCCCS2(=O)=O)c1`, the values for the Inhibition with Plasmodium falciparum [1], in the experiment with Plasmodium falciparum [2] and in the experiment on HepG2 were 99%, 74% and 0%, respectively.
In the same order, the values of `COc1cc(NCC(O)CNc2cc(OC)c3ccccc3n2)nc2ccccc12` are 100%, 93% and 42%.
Taken in the same sequence, the figures for `O=C(/C=C/c1ccccc1Cl)NC1CCC(CN2CCC(c3c[nH]c4ccncc34)CC2)CC1` (stereo not given) were 100%, 100% and 19%.
In the same order, the values of `CN1CCc2cc(NC(=O)c3cc4ccccc4s3)cc(-c3ccccc3)c2CC1.Cl` are 91%, 11% and 20%.
Regarding `Cc1ccc(O)c(C(=O)c2cnc3c(c2)c(-c2ccc(F)cc2)c(C#N)c(=O)n3C)c1`, the Inhibition in the experiment on Plasmodium falciparum [1] was 93%; in the experiment on Plasmodium falciparum [2] it was 56%; in the experiment on HepG2 it was 17%.
Taken in the same sequence, the figures for `O=C(Nc1ccc2c(c1)OCO2)c1cc(-c2cccnc2)nc2ccc(Cl)cc12` were 89%, 41% and 9%.
Turning to `COc1cc(NC(=O)NC(CCN2CCC3(CCc4ccccc43)CC2)c2ccc(Cl)c(Cl)c2)cc(OC)c1OC` (stereo not given), the Inhibition stood at 90% with Plasmodium falciparum [1], 66% with Plasmodium falciparum [2] and 66% with HepG2.
As for `COc1ccc(O)c(C(=O)c2cc(C(=O)NC3CCCCC3)c(=O)n(C3CCCCC3)c2)c1`, the Inhibition in the experiment with Plasmodium falciparum [1] was found to be 99%; in the experiment with Plasmodium falciparum [2], 62%; in the experiment on HepG2, 8%.
Taken in the same sequence, the figures for `O=C(O)C(F)(F)F.Oc1ccc(CCNc2nc(NCc3ccc4cc(Cl)ccc4c3)nc(N3CCNCC3)n2)cc1` were 92%, 38% and 14%.
In the same order, the values of `CN1CCN(c2cc(-c3cccc(C(F)(F)F)c3)nc(-c3ccncc3)n2)CC1` are 100%, 98% and 38%.
In the case of `Cc1[nH]cnc1-c1cccc(NC(=O)c2cc3ccccc3s2)c1`, the Inhibition with Plasmodium falciparum [1] worked out at 99%; with Plasmodium falciparum [2] it was 48%; in the experiment with HepG2, 5%.
`CCc1ccc(NC(=O)c2cccc(CN3CCCN(Cc4cccc(O)c4)CC3)c2)cc1.O=C(O)C(F)(F)F`: the figures for the Inhibition in the experiment with Plasmodium falciparum [1], with Plasmodium falciparum [2] and in the experiment on HepG2 were 99%, 50% and 53%, respectively.
As for `CCCN1CCN(c2ccccc2NS(=O)(=O)c2ccc(C(=O)Nc3ccc(Cl)cc3)cc2)CC1.O=C(O)C(F)(F)F`, the figures for the Inhibition in the experiment with Plasmodium falciparum [1], with Plasmodium falciparum [2] and in the experiment on HepG2 were 84%, 9% and 17%, respectively.
In the same order, the values of `CC(C)c1ccc(CN(C)CCCCNC(=O)c2ccc(NC(=O)c3ccc(Cl)cc3)cc2)cc1` are 92%, 0% and 17%.
Taken in the same sequence, the figures for `COc1ccc(-c2ccc(NC(=O)c3cccc(Cl)c3)cc2)cc1CN1CCC(O)CC1.O=C(O)C(F)(F)F` were 100%, 12% and 15%.
On to `O=C(Cc1ccc(-c2ccccc2)cc1)N[C@H]1CCN(Cc2ccc(OCCCN3CCCCC3)cc2)C1`, for which the Inhibition is listed as 99% in the experiment with Plasmodium falciparum [1], 27% in the experiment with Plasmodium falciparum [2] and 36% with HepG2.
In the same order, the values of `CC(=O)Nc1csc(-c2cnc(/C=C(\C)C[C@@H]3OC[C@H](C[C@@H]4O[C@H]4[C@@H](C)[C@H](C)O)[C@@H](O)[C@H]3O)o2)c1` are 94%, 8% and 1%.
Taken in the same sequence, the figures for `C#CC[C@@H](NC(N)=O)C(=O)O` were 97%, 0% and 1%.
Taken in the same sequence, the figures for `Cl.O=C(Nc1cccc2ccccc12)N1CCc2cc3nccc(N4CCN5CCC[C@H]5C4)c3cc21` were 99%, 86% and 11%.
Turning to `Cc1cccc(C)c1CNc1ccnc2cc(C#N)ccc12.Cl`, the figures for the Inhibition with Plasmodium falciparum [1], in the experiment with Plasmodium falciparum [2] and in the experiment on HepG2 were 100%, 99% and 20%, respectively.
Taken in the same sequence, the figures for `FC(F)(F)c1ccc(/C=C/c2cncnc2Nc2ccc3[nH]c(Cc4ccccc4)nc3c2)cc1` were 100%, 100% and 21%.
As for `COC(=O)[C@@H](NC(=O)[C@H](CC(C)C)Nc1ccc(C#N)c2ccccc12)c1ccc(O)cc1.O=C(O)C(F)(F)F`, the results for the Inhibition in the experiment on Plasmodium falciparum [1], in the experiment on Plasmodium falciparum [2] and in the experiment on HepG2 were 98%, 87% and 4%, respectively.
Taken in the same sequence, the figures for `CCCCN(C(=O)c1ccccc1C)c1nnc(-c2ccccc2C)s1` were 92%, 94% and 10%.
In the same order, the values of `COCc1nc(N)nc(N)c1-c1ccc(Cl)c(Cl)c1` are 84%, 1% and 4%.
In the same order, the values of `O=C(Nc1ccc(Oc2cccnc2)cc1)C1CCN(Cc2cc(Cl)ccc2O)CC1` are 83%, 1% and 37%.
Consider `CCCc1cc(Cc2cnc(N)nc2N)cc(CC)c1O.Cl`, for which the values for the Inhibition in the experiment with Plasmodium falciparum [1], in the experiment with Plasmodium falciparum [2] and in the experiment on HepG2 were 87%, 0% and 56%, respectively.

The values above are taken from ChEMBL document CHEMBL1157539, “Thousands of chemical starting points for antimalarial lead identification” (Nature, 2010).
